In the library only some 7.3% were active in any assay of this set; here they are far more common.
p53 reactivator = mutant p53 re-activation in reporter cells | 0.063% of 320,000 active | H1299 p53-A138V BP100-luciferase reporter, luminescence, 24 h | Potency, µM (highest dose often 92.2 µM), without a hit: at the top dose activity change, positive = activation, actives largely listed as activators; further: % of control where 0% means no effect; nearly all actives have a fitted effect of over 45% in size
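p53-null H1299 cells stably carrying temperature-sensitive p53-A138V and a BP100-luciferase reporter were pinned with compounds (4-point, 1:5 series) and held 24 hrs at 37 deg C. Luminescence was read 10 min after detection reagent.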
FLuc counter = counter-screen for miR-21 project: firefly luciferase inhibitors or activators; P08659; 6.9% of 360,000 active; purified FLuc, Km substrates, luminescence inhibition; Potency, µM (highest dose often 57.5 µM), for the others: at the top dose activity change, negative = inhibition, actives largely listed as inhibitors;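 further: plate controls were vehicle for no effect and reference inhibitor for full effect; nearly all actives have a fitted effect of over 55% in size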
Target sequence (P08659 whole entry, looked up): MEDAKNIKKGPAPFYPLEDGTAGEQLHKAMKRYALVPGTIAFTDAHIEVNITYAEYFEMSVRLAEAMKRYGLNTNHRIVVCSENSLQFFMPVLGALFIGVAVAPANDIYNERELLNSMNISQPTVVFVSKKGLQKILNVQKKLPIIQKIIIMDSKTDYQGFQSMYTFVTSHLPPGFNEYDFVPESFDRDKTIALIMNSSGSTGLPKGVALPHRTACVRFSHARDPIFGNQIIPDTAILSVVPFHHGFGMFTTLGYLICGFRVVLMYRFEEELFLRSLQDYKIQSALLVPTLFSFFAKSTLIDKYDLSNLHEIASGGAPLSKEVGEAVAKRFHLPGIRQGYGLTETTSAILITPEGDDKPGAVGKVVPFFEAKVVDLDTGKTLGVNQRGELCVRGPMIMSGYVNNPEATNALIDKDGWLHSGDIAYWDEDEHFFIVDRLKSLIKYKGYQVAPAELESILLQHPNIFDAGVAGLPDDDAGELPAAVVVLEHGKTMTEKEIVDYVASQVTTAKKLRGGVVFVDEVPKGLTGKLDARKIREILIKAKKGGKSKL
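Purified P. pyralis luciferase, 10 nM final, with Km-level 10 uM D-luciferin and 10 uM ATP in 50 mM Tris acetate pH 7.5, 10 mM Mg acetate, 0.01% Tween-20, 0.05% BSA; 6-point qHTS titration about 60 µM downward; luminescence read.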
ELG1 genotoxic = induces genotoxicity in HEK293T cells with luciferase-tagged ELG1 | HEK293T ELG1-luciferase reporter, luminescence, 16 h | Potency, µM (series often up to 46 µM), without a hit: at the highest dose activity change, positive = activation, hits mostly activators | 1.3% of 330,000 active | AID 504466; further: % of control where 0% means no effect; nearly all actives have a fitted effect of over 60% in size
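Genotoxicity was scored as increased ELG1-luciferase reporter signal, measured by ONE-Glo luminescence (30 min, room temperature). Compound or vehicle exposure of the HEK293T reporter cells lasted 16 hr at 37°C.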
NPC1 promoter act = NPC1 promoter activation; Huh7 NPC1 promoter luciferase reporter, 24 h; Potency, µM (series often up to 9.22 µM), for the others: at the highest dose activation, actives largely listed as activators; 2.4% of 320,000 active; further: % of control where 0% means no effect; nearly all actives have a fitted effect of over 60% in size
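Cells: Huh7 expressing luciferase under the NPC1 promoter, 1500/well. Seeded 2 h, compound added, incubated 24 h at 37 °C. Luciferase reagent, 10 min ambient, then luminescence.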
SMN2 splice enh = increases expression of the SMN2 splice variant; 2.8% of 210,000 active; AID 1458; HEK293 SMN2-luciferase splicing reporter, luminescence, 30-36 h; Potency, µM (highest dose often 46.1 µM), for the others: at the highest dose activity change, positive = activation, usual class: activators; further: % of control where 0% means no effect; nearly all actives have a fitted effect of over 55% in size
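HEK293 cells carry an SMN2 minigene-luciferase reporter in which exon 7 inclusion puts luciferase in frame. Cells were seeded at 2000 cells/well, attached for 10-12 hours, then exposed to compounds for 30-36 hours at 37C before ONE-Glo luminescence.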
Rab9 prom act = Rab9 promoter activation. Huh7 Rab9 promoter-luciferase reporter, luminescence, 24 h. Potency, µM (highest dose often 9.22 µM), without a hit: at the top dose activation, negative = inhibition, most hits filed as activators. 2.8% of 320,000 active; further: % of control where 0% means no effect; nearly all actives have a fitted effect of over 60% in size
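Luciferase signal after 10 min detection reagent at ambient indicates Rab9 promoter upregulation; stably transfected Huh7 cells were treated 24 h with compound in DMSO at 37 °C, 5% CO2.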
* = called active by the depositor; ? = inconclusive; / = no result given; [ ] = another dose, or the depositor's remark. The call rests on the fitted dose curve; in most records, active means well fitted curve in the direction sought with a large enough effect; inconclusive means small, poorly fitted or top-dose-only effect, or another doubt; inactive means no such curve, though single readings can be large; an effect the other way counts as inactive or inconclusive. Potency means the concentration at half of the fitted maximal effect.

SMILES | p53 reactivator | FLuc counter | ELG1 genotoxic | NPC1 promoter act | SMN2 splice enh | Rab9 prom act
CC(C)=CCC/C(C)=C/C=O | / | / | / | / | -3% | /
Cc1nn(-c2nnc(NCc3ccccc3)nn2)c(C)c1Br | ? | 21µM* | ? | 23% | / | ?
Cc1ccccc1CSc1nc2cccnc2n1Cc1ccc(C(=O)NC2CC2)cc1 | / | 6µM* | / | / | / | /
Cc1cc(N=Cc2c(CO)cnc(C)c2O)c(N=Cc2c(CO)cnc(C)c2O)cc1C.[Zn] | / | / | / | / | -15%[9.22 µM] | /
Cn1ccsc1=NC(=O)c1ccc(CS(C)(=O)=O)cc1 | 12% | ? | 16% | 17% | / | 20%
CS(=O)(=O)Nc1cccc(-c2cnc3ccccc3n2)c1 | ? | 19µM* | ? | 3.2µM* | / | 4.5µM*
CC(=O)c1cccc(NC(=O)c2ccccc2-c2ccccc2C(=O)O)c1 | ? | 2% | -5% | 5% | / | -11%
O=C1c2ccccc2CN1CCSC(=S)N1CCOCC1 | ? | 12µM* | ? | 3.5µM* | 13µM* | 3.5µM*
CCc1ccc(C(=O)NC(=S)Nc2ccc3c(c2)OCCO3)cc1 | ? | 6µM* | ? | 2.8µM* | 11µM* | 4µM*
Cc1ccc(-c2nn3c(C)nnc3c3ccccc23)cc1S(=O)(=O)NC(C)(C)CO | -8% | 5% | 21µM* | -7% | ? | -11%
COc1cc(C2CC(c3ccccc3)=NN2c2ccccc2)ccc1OCC(=O)O (configuration not stated) | 7% | 15µM* | 7% | 0% | / | 1%
O=c1c(-c2ccc(F)cc2)nc2cnc(N3CCOCC3)nc2n1C[C@H]1CCCO1 | / | / | / | / | 3% | /
CCOC(=O)Cc1nc2ccccc2[nH]1 | 9% | 0% | -3% | -2% | -2% | 1%
CSCc1nc2sc(C(=O)Nc3nc(C)cs3)c(C)c2c(=O)[nH]1 | 1% | ? | 16% | ? | 11µM* | 3.2µM*
O=C1/C(=C/c2cccc3ccccc23)CCCc2ccccc21 | ? | 13µM* | 14% | 20% | ? | 26%
CCc1ccc2nc(NC(=O)C3CSC4(C)CCC(=O)N34)sc2c1 (configuration not stated) | 3% | 12µM* | ? | 15% | / | 9%
N/C(=N\OC(=O)COc1ccc(Cl)cc1Br)c1cccnc1 | 23% | 2.7µM* | -11% | 3.2µM* | -1% | 4µM*
Cc1cc2nc(/C=C/c3cccnc3)[nH]c2cc1C | ? | 2.4µM* | 2.3µM* | ? | / | ?
Cc1occc1C(=O)Nc1ccc2ccccc2c1 | ? | 3.4µM* | ? | 1.4µM* | 11µM* | 2.5µM*
CCC(CC)c1nn2c(=O)cc(COc3ccc(NC(=O)c4ccccc4Cl)cc3)nc2s1 | / | -15% | / | / | -6% | /
COC(=O)c1cccc(NC(=O)c2ccc3c(c2)C(=O)N(CC2CCCO2)C3=O)c1 (configuration not stated) | -1% | 24µM* | 0% | 3% | 13% | 0%
Brc1ccc(-c2cn3ccccc3n2)s1 | ? | 0.76µM* | 0.65µM* | 1µM* | 7.1µM* | 0.35µM*
COc1ccc(CCn2nc(C)c([N+](=O)[O-])c2C)cc1 | 28% | 12µM* | 16µM* | 3.2µM* | / | 3.2µM*
O=C(c1ccccc1)n1ccc(-c2cccs2)n1 | 3% | 6µM* | 0% | 12% | / | -1%
Cc1ccc(-c2cn(-c3ccccc3)c(SCC(=O)NC3CCS(=O)(=O)C3)n2)cc1C (configuration not stated) | ? | ? | ? | 3.2µM* | ? | 2µM*
SMILES | p53 reactivator | FLuc counter | ELG1 genotoxic | NPC1 promoter act | SMN2 splice enh | Rab9 prom act
Cc1c(NC(=O)c2cc([N+](=O)[O-])ccc2N2CCOCC2)cccc1-c1nc2ccccc2o1 | / | ? | / | / | 3% | /
O=c1c[n+](CC[n+]2cc(=O)o[nH]2)[nH]o1 | / | / | / | / | -14%[9.22 µM] | /
CC1(C)S[C@H]2C(NC(=O)[C@@H](N)c3ccc(O)cc3)C(=O)N2[C@@H]1C(=O)O (some centres not stated) | / | / | / | / | 4% | /
COc1ccc(N=C(NN)c2ccc3ccccc3n2)cc1 | 15% | 6.7µM* | ? | 17% | -1% | 22%
COc1ccc(/C=C2\CCc3c2nc2ccccc2c3C(=O)O)cc1OC | -1% | 0.3µM* | 4.1µM* | 0.4µM* | / | 0.32µM*
O=C(CCc1ccc(S(=O)(=O)N2CCOCC2)cc1)N/N=C/c1ccc(O)c(O)c1O | -8% | ? | -6% | -4% | 20% | 0%
COc1cccc2[nH]c3c(N4CCCCC4)ncnc3c12 | 7% | 13µM* | 27% | 28% | 4% | 10%
Cn1cccc1C(=O)N1CCC[C@@]2(CCN(c3ccccc3)C2)C1 | / | / | / | / | -42% | /
Cc1cccc(C)c1OCc1cc(C(=O)N2CCCC2c2nonc2C)no1 (configuration not stated) | -17% | -3% | -3% | 4% | / | 7%
COc1ccccc1NC(=O)C(=O)NCCCN1CCCC1=O | 16% | -15% | 5% | 11% | / | 23%
Fc1ccc(-n2nnc(-c3nccs3)n2)cc1 | 6% | 3.4µM* | 3.7µM* | 0.5µM* | / | 0.5µM*
CN(C)C(/C=C/Nc1ccccc1F)=C(C#N)C#N | -3% | 3% | 0% | 8% | -2% | -3%
CCOC(=O)c1ccc(NC(=S)Nc2ccccn2)cc1 | ? | -19% | 15µM* | ? | 12% | 25%
O=C(Nc1ccccc1)C(=O)Nc1ccccn1 | -2% | 1.7µM* | ? | ? | 4.5µM* | 0.45µM*
CC(=O)Oc1ccc2nc(-c3ccco3)oc(=O)c2c1 | / | 12µM* | -3% | -3% | / | 0%
COCCCNC(=O)C[C@H]1C[C@H](C(=O)N(C(C)C)C(C)C)[C@@]2(C)c3[nH]c4ccc(Cl)cc4c3CCN2C1=O | -3% | / | 0% | / | / | /
COc1ccc(/C=C2\SC(=O)N(CCc3nnc(N)s3)C2=O)cc1 | / | 1.9µM* | ? | 2.5µM* | / | 1µM*
O=C(/C=C\Nc1cccc(F)c1)c1cccs1 | ? | 0.85µM* | ? | 4µM* | 6.3µM* | 4µM*
O=c1c(-c2ccc(F)c(F)c2)nc2cncnc2n1Cc1ccc(F)cc1 | / | / | / | / | -37% | /
CCOc1ccc(S(=O)(=O)Nc2ccc(-c3ccc(N4CCCC4)nn3)cc2)cc1 | / | 0% | / | / | / | /
Cc1ccc(S(=O)(=O)N2CCc3nc(-c4ccccc4)c4c(c3C2)CO[C@@H](C)C4)cc1 | / | / | / | / | 1%[9.22 µM] | /
O=c1oc2ccccc2c2oc3cc(O)c(O)cc3c12 | 12% | 21µM* | ? | 11% | -3% | 15%
CCOc1ccc(/C=C2/SC(=O)NC2=S)cc1 | ? | 17µM* | 7% | 25% | ? | ?
CCC(=O)Nc1cccc(NC(=S)NC(=O)c2cccc(C)c2)c1 | ? | ? | ? | 3.2µM* | 11µM* | 1.6µM*
CCN(CC(=O)NCc1ccc(F)cc1)C(=O)CN1CCN(c2ccc(OC)cc2)CC1 | -1% | 1% | -4% | -1% | / | 2%
CC(=O)Nc1nnc(SCC(=O)NC2CC2)s1 | 0% | 0% | 0% | 3% | / | 1%

Assay outcomes as filed in PubChem.
